This passage reports outcome and AC50 results from PubChem BioAssay (EPA / NIEHS).

Active and inactive are the calls of the source. The calls were made as follows: active = hit-call score of the fitted dose curve at least 0.9, where 1 is the maximum; inactive = score below 0.9.

Read-out in experiment [1]: Tissue Factor, F3 (gene 2152)
Put plainly: BSK_CASM3C_TissueFactor: BioMAP Diversity Plus: CASM3C Assay for Tissue Factor Biomarker Activity (AID 2283052).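 Also: cell surface tissue factor protein level read by ELISA.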 The note with it: primary human coronary artery smooth muscle cells; actives raise or lower the signal.

Read-out in experiment [2]: Urokinase-type plasminogen activator receptor (uPAR), PLAUR (gene 5329)
Put plainly: BSK_CASM3C_uPAR: BioMAP Diversity Plus: CASM3C Assay for Urokinase-type plasminogen activator receptor (uPAR) Biomarker Activity (AID 2283054).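 Also: cell-surface uPAR protein level quantified by ELISA.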 The note with it: primary human coronary artery smooth muscle cells; actives raise or lower the signal.

Read-out in experiment [3]: Collagen III, COL3A1 (gene 1281)
The experiment is described as follows: BSK_hDFCGF_CollagenIII: BioMAP Diversity Plus: hDFCGF Assay for Collagen III Biomarker Activity (AID 2283056). The conditions noted are these: primary human foreskin fibroblasts; actives raise or lower the signal. The procedure, abridged: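 ELISA readout of Collagen III in human dermal (foreskin) fibroblasts, taken 24 h post-treatment. Gain or loss relative to DMSO vehicle fitted in both directions.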

Read-out in experiment [4]: Epidermal growth factor receptor (EGFR), EGFR (gene 1956)
The experiment is described as follows: BSK_hDFCGF_EGFR: BioMAP Diversity Plus: hDFCGF Assay for Epidermal growth factor receptor (EGFR) Biomarker Activity (AID 2283057). The conditions noted are these: primary human foreskin fibroblasts; actives raise or lower the signal. The procedure, abridged:
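Primary human foreskin fibroblasts (hDFCGF system), sampled 24 h after dosing; EGFR quantified by ELISA. Bidirectional fit relative to DMSO baseline; SRB total-protein staining in parallel cultures for cytotoxicity.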

Read-out in experiment [5]: Interleukin-8 (IL8), CXCL8 (gene 3576)
The experiment is described as follows: BSK_hDFCGF_IL8: BioMAP Diversity Plus: hDFCGF Assay for Interleukin-8 (IL8) Biomarker Activity (AID 2283058). The note with it: primary human foreskin fibroblasts; actives raise or lower the signal. The procedure, abridged:
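IL-8 levels read by ELISA at 24 hours after dosing human skin fibroblast cultures. Parallel SRB staining assessed overt cytotoxicity, and gain or loss of signal was fitted against DMSO control.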

Experiment [6] can be described thus: BSK_hDFCGF_Proliferation: Cell Proliferation Assessment in the BioMAP Diversity Plus: hDFCGF Assay (AID 2283059).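 Also: curves fitted for both rise and fall of signal versus DMSO baseline.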 The note with it: primary human foreskin fibroblasts. The procedure, abridged:
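Primary human foreskin fibroblasts, sub-confluent; […]; 10% TCA fix, 0.1% SRB stain, A560 total protein. Gain/loss fitted bidirectionally vs DMSO control.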

The nature of experiment [7]: BSK_hDFCGF_SRB: Viability Assessment in the BioMAP Diversity Plus: hDFCGF Assay (AID 2283061).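 Also: cells exposed to compound for 24 h before the read.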 The conditions noted are these: primary human foreskin fibroblasts. The procedure, abridged:
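Viability was read as total protein: after 10% TCA fixation, wells were stained with 0.1% sulforhodamine B and read at 560 nm. Primary human foreskin fibroblasts were dosed for 24 h, with bidirectional fitting versus DMSO.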

Read-out in experiment [8]: Vascular cell adhesion molecule 1 (VCAM1), VCAM1 (gene 7412)
The experiment is described as follows: BSK_hDFCGF_VCAM1: BioMAP Diversity Plus: hDFCGF Assay for Vascular cell adhesion molecule 1 (VCAM1) Biomarker Activity (AID 2283065). The conditions noted are these: primary human foreskin fibroblasts; actives raise or lower the signal. The procedure, abridged:
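ELISA readout of VCAM-1 on human dermal fibroblast primary cultures, 24 h after chemical exposure. Gain or loss of signal fitted in both directions against DMSO baseline.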

Read-out in experiment [9]: Plasminogen activator inhibitor-1 (PAI1), SERPINE1 (gene 5054)
The experiment is described as follows: BSK_hDFCGF_PAI1: BioMAP Diversity Plus: hDFCGF Assay for Plasminogen activator inhibitor-1 (PAI1) Biomarker Activity (AID 2283066). The note with it: primary human foreskin fibroblasts; actives raise or lower the signal. The procedure, abridged: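 Human foreskin fibroblast primary cells, 24 h chemical exposure; PAI-1 measured by ELISA. Bidirectional fitting relative to DMSO; parallel cultures stained with SRB for total protein to flag overt cytotoxicity.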

Read-out in experiment [10]: Intercellular Adhesion Molecule 1 (ICAM1), ICAM1 (gene 3383)
The experiment is described as follows: BSK_KF3CT_ICAM1: BioMAP Diversity Plus: KF3CT Assay for Intercellular Adhesion Molecule 1 (ICAM1) Biomarker Activity (AID 2283067). The conditions noted are these: primary human keratinocytes with fibroblasts; actives raise or lower the signal. The procedure, abridged: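 Cell-surface ICAM-1 was measured by ELISA 24 h after dosing primary human skin keratinocytes co-cultured with fibroblasts. Parallel SRB staining tracked overt cytotoxicity. Gain or loss of signal was fitted relative to DMSO.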

Read-out in experiment [11]: Interferon-gamma inducible Protein 10 (IP10), CXCL10 (gene 3627)
The experiment is described as follows: BSK_KF3CT_IP10: BioMAP Diversity Plus: KF3CT Assay for Interferon-gamma inducible Protein 10 (IP10) Biomarker Activity (AID 2283068). The conditions noted are these: primary human keratinocytes with fibroblasts; actives raise or lower the signal. The procedure, abridged: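 In a primary skin co-culture of keratinocytes and fibroblasts, IP-10 is quantified by ELISA at 24 h after dosing. SRB staining of parallel wells monitors overt toxicity. Curves are fitted both directions against DMSO.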

Experiment [12] is described as follows: BSK_KF3CT_SRB: Viability Assessment in the BioMAP Diversity Plus: KF3CT Assay (AID 2283069).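 Also: total protein by sulforhodamine B staining as a cytotoxicity measure; read 24 h after compound addition.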 The conditions noted are these: primary human keratinocytes with fibroblasts. The procedure, abridged: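 Keratinocytes co-cultured with foreskin fibroblasts (human primary); chemical added, 24 h; fix 10% TCA, stain 0.1% SRB, A560. Bidirectional fit vs DMSO.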
Read-out in experiment [13]: Interleukin-1 alpha (IL1a), IL1A (gene 3552)
Put plainly: BSK_KF3CT_IL1a: BioMAP Diversity Plus: KF3CT Assay for Interleukin-1 alpha (IL1a) Biomarker Activity (AID 2283070). The conditions noted are these: primary human keratinocytes with fibroblasts; actives raise or lower the signal. The procedure, abridged: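 Chemicals were dosed onto co-cultured human keratinocytes and foreskin fibroblasts, IL-1a was quantified by ELISA at 24 h, and activity was fitted in both directions relative to DMSO controls.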

Read-out in experiment [14]: TIMP metallopeptidase inhibitor 2 (TIMP2), TIMP2 (gene 7077)
The experiment is described as follows: BSK_KF3CT_TIMP2: BioMAP Diversity Plus: KF3CT Assay for TIMP metallopeptidase inhibitor 2 (TIMP2) Biomarker Activity (AID 2283071). The conditions noted are these: primary human keratinocytes with fibroblasts; actives raise or lower the signal. The procedure, abridged: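 Co-culture of human primary keratinocytes and foreskin fibroblasts, measured 24 h after chemical dosing. TIMP-2 quantified by ELISA and fitted in both directions relative to DMSO. Cytotoxicity checked in parallel cultures by SRB total-protein staining.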

Read-out in experiment [15]: C-C motif chemokine 2 (Homo sapiens) (UniProt P13500)
The experiment is described as follows: BSK_KF3CT_MCP1: BioMAP Diversity Plus: KF3CT Assay for Monocyte Chemoattractant Protein 1 (MCP1/CCL2) Biomarker Activity (AID 2283073). The note with it: primary human keratinocytes with fibroblasts; actives raise or lower the signal. The procedure, abridged:
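ELISA read-out of MCP-1, 24 h post-dose, in primary human skin keratinocytes co-cultured with fibroblasts. Parallel SRB staining monitors cytotoxicity; changes fitted both directions relative to DMSO.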

Read-out in experiment [16]: Matrix Metallopeptidase 9 (MMP9), MMP9 (gene 4318)
The experiment is described as follows: BSK_KF3CT_MMP9: BioMAP Diversity Plus: KF3CT Assay for Matrix Metallopeptidase 9 (MMP9) Biomarker Activity (AID 2283074).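 As to AC50: MMP9 protein level quantified by ELISA in the co-culture.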 The conditions noted are these: primary human keratinocytes with fibroblasts; actives raise or lower the signal. The procedure, abridged: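 Human keratinocyte/foreskin fibroblast co-culture; compound added; 24 h; MMP-9 by ELISA; bidirectional fit vs DMSO baseline.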

Read-out in experiment [17]: urokinase plasminogen activator (uPA), PLAU (gene 5328)
The experiment is described as follows: BSK_KF3CT_uPA: BioMAP Diversity Plus: KF3CT Assay for urokinase plasminogen activator (uPA) Biomarker Activity (AID 2283075). The note with it: primary human keratinocytes with fibroblasts; actives raise or lower the signal. The procedure, abridged:
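ELISA readout of uPA, analyzed for signal gain or loss relative to DMSO, from a human primary keratinocyte–foreskin fibroblast co-culture measured 24 h after chemical treatment.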

Read-out in experiment [18]: E-selectin (Homo sapiens) (UniProt P16581)
The experiment is described as follows: BSK_LPS_Eselectin: BioMAP Diversity Plus: LPS Assay for Eselectin Biomarker Activity (AID 2283077). The note with it: primary human HUVEC with PBMC; actives raise or lower the signal. The procedure, abridged: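 E-selectin ELISA on LPS-stimulated endothelial cell/PBMC co-cultures, read 24 h post-treatment; gains and losses fitted against DMSO. Parallel SRB staining (0.1% SRB after 10% TCA fixation, 560 nm) flags overt cytotoxicity.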

Read-out in experiment [19]: Interleukin-8 (IL8), CXCL8 (gene 3576)
Put plainly: BSK_LPS_IL8: BioMAP Diversity Plus: LPS Assay for Interleukin-8 (IL8) Biomarker Activity (AID 2283078). The note with it: primary human HUVEC with PBMC; actives raise or lower the signal. The procedure, abridged: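 ELISA read-out of IL-8 after 24 h chemical treatment of LPS-activated endothelial/PBMC human primary co-cultures. Changes either up or down relative to DMSO; overt cytotoxicity checked by sulforhodamine B staining in parallel wells.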

The nature of experiment [20]: BSK_LPS_SRB: Viability Assessment in the BioMAP Diversity Plus: LPS Assay (AID 2283079).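 Also: total protein by sulforhodamine B absorbance as a cytotoxicity measure; measured one day after compound addition.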 The conditions noted are these: primary human HUVEC with PBMC. The procedure, abridged: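 SRB viability endpoint: cells fixed with 10% TCA, stained with 0.1% SRB, read at 560 nm, 24 h post-dose. HUVEC/PBMC co-culture; signal change in either direction scored relative to DMSO.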

Chain of E-selectin (Homo sapiens) (P16581 whole entry, looked up): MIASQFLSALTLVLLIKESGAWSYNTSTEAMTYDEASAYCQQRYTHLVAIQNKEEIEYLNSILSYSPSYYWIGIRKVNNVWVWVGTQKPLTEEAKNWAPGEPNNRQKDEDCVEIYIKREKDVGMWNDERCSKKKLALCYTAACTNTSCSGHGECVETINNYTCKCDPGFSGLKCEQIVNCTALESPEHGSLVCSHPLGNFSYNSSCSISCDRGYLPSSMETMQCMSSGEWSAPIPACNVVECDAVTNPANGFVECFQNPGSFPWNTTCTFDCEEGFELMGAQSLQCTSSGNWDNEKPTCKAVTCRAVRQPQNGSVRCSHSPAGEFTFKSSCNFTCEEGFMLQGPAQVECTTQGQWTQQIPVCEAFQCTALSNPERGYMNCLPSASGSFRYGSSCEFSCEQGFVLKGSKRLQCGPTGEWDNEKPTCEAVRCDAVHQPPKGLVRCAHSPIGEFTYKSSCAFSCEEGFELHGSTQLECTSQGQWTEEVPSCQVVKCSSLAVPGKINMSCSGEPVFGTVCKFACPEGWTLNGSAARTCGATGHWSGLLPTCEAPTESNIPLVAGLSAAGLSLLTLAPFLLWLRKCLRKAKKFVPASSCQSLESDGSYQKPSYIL

Take `Oc1cccc2ccccc12`: the outcome in experiment [1], in [2], in [3], in experiment [4], in [5] and in experiment [7] was inactive. The result in experiment [8], in experiment [9], in [10], in experiment [11], in experiment [12] and in [13] was inactive. In addition, the outcome in [14], in [15], in experiment [16], in [17], in [18] and in experiment [19] was inactive. For the same compound, in experiment [20], the outcome was inactive. Further, the AC50 in [6] was 13.3 µM (active).
For the compound `CC[N+](CC)(CC(=O)Nc1c(C)cccc1C)Cc1ccccc1` (tested in a mixture with another compound), the outcome in experiment [1], in experiment [2], in experiment [3], in [4], in [5] and in experiment [6] was inactive. Also, the result in [7], in experiment [8], in experiment [9], in [10], in experiment [11] and in experiment [12] was inactive. Besides, the outcome in experiment [13], in experiment [14], in [15], in [16], in [17] and in experiment [18] was inactive. Moreover, the outcome in experiment [19] and in experiment [20] was inactive.
For `Sc1nc2ccccc2s1`, the AC50 in [1] was 0.016 µM (active); in experiment [20] it was 3.97 µM (active). Also, the result in experiment [2], in experiment [3], in experiment [4], in experiment [5], in experiment [6] and in experiment [7] was inactive. In addition, the outcome in [8], in experiment [9], in [10], in experiment [11], in [12] and in experiment [13] was inactive. The outcome in [14], in experiment [15], in experiment [16], in experiment [17], in experiment [18] and in experiment [19] was inactive.
Consider `CC(C)CC(=O)CC(C)CC(C)C` (stereo not given), for which the AC50 in [1] is 31.7 µM (active); in experiment [2], 30.4 µM (active); in experiment [6], 39.5 µM (active); in [7] it was 34.7 µM (active); in [9] it was 32.2 µM (active); in experiment [10], 31.8 µM (active). Also, the AC50 in experiment [12] is 36.7 µM (active); in experiment [13] it was 35 µM (active); in [14] it was 32.2 µM (active); in [15], 37.1 µM (active); in experiment [16], 36.4 µM (active); in experiment [17] it was 30.4 µM (active). Also, the AC50 is 29.6 µM (active) in experiment [18] and 31.7 µM (active) in experiment [20]. Also, the outcome in experiment [3], in [4], in experiment [5], in experiment [8], in experiment [11] and in experiment [19] was inactive.

Usually AC50 stands for the midpoint of the concentration-response curve, whichever way the signal moves.
